# From PubChem BioAssay (EPA / NIEHS)
# “And” between values parts separate entries of the source, which are not always exact repeats. Identical values can stand only once. The source made the active and inactive calls. How the source made its calls: active means hit-call score of the fitted dose curve at least 0.9, where 1 is the maximum; inactive means score below 0.9.
# Read-out: Human Leukocyte Antigen - DR isotype (HLADR), HLA-DRA (gene 3122)
# Assay: BSK_BE3C_HLADR: BioMAP Diversity Plus: BE3C Assay for Human Leukocyte Antigen - DR isotype (HLADR) Biomarker Activity (AID 2283032)
# Conditions: primary human bronchial epithelial cells; actives raise or lower the signal
# Method: BSK_BE3C is a cell-based, multiplexed-readout assay that uses bronchial epithelial cell, a human lung primary cell, with measurements taken at 24 hours after chemical dosing in a 96-well plate.BSK_BE3C_HLADR is an assay component measured in the BSK_BE3C assay. It measures HLA-DR antibody related to regulation of gene expression using ELISA technology.Data from the assay component BSK_BE3C_HLADR was analyzed into 1 assay endpoint. This assay endpoint, BSK_BE3C_HLADR, was analyzed with bidirectional fitting relative to DMSO as the negative control and baseline of activity. Using a type of binding reporter, gain or loss-of-signal activity can be used to understand changes in the signaling as they relate to the gene HLA-DRA. Furthermore, this assay endpoint can be referred to as a primary readout, because this assay has produced multiple assay endpoints where this one serves a signaling function. To generalize the intended target to other relatable targets, this assay endpoint is annotated to the cell adhesion molecules intended target family, where the subfamily is MHC Class II.
# The levels of cell surface (or secreted, indicated by the prefix "s") biomarker endpoints were measured by ELISA. Overt cytotoxicity to cells in confluent adherent cultures (all systems other than the BT system) was assessed by measuring total protein levels using sulforhodamine B (SRB) staining in parallel cultures at the time of biomarker measurements, indicated as SRB endpoints. For proliferation assays for adherent cell types, individual cell types are cultured at sub-confluence and relative cell numbers quantified by SRB staining at time points optimized for each system (48 h: 3C and CASM3C systems; 72 h: BT and HDF3CGF systems; 96 h: SAg system). SRB was performed by staining cells with 0.1% SRB after fixation with 10% TCA and reading wells at 560 nm.Viability and proliferation of PBMC (T cells) was quantified by Alamar Blue reduction for the SAg and BT systems. For PBMC viability (referred to as PBMC Cytotoxicity within the assay endpoint names), cells were plated (75,000/well in a 96-well plate) and then chemical samples added for 1 h before addition of activators, SEB and TSST-1 (20 ng/mL final concentration each). Cells were incubated for 90 h. Then, Alamar Blue (20 uL/well) (Invitrogen, Cat DAL1100) was added for 6 h, and the plates were read with a fluorescence microplate reader at 546/580 nm (excitation/emission). For PBMC proliferation, cells were plated and activated as above but incubated for only 16 h prior to addition of Alamar Blue. Plates were read after 6 h.
SMILES,outcome,AC50
Nc1ccc(Cc2ccc(N)cc2)cc1,inactive,
Oc1ccc2ccc3cccc4ccc1c2c34,,34.6 µM (active)
O=[N+]([O-])C(Br)(CO)CO,inactive,
C1=Cc2cccc3cccc1c23,inactive,
CCC[CH2][Sn]([Cl])([CH2]CCC)[CH2]CCC,,0.215 µM (active)
O=C(Oc1ccc(Br)cc1)N1CCN2CCC1CC2,inactive,
Nc1ccc(Oc2ccc(N)cc2)cc1,inactive,
O=P(OCCCl)(OCCCl)OCCCl,inactive,
Clc1ccc(C(c2ccc(Cl)cc2)C(Cl)Cl)cc1,,30.5 µM (active)
C=CCc1ccc2c(c1)OCO2,inactive,
c1ccc(NNc2ccccc2)cc1,inactive,
[Cl-].[Cl-].[Hg+2],,30.2 µM (active)
CO[C@@H]1[C@H](OC(=O)NC(=O)CCl)CC[C@]2(CO2)[C@H]1[C@@]1(C)O[C@@H]1CC=C(C)C,,7.85 µM (active)
CCOc1cccc(C2(N3CCN(c4ccccc4)CC3)CCC(C)CC2)c1 (stereo not given),inactive,
OCCCBr,inactive,
CCCCCOC(=O)c1ccccc1C(=O)OCCCCC,inactive,
c1ccc2c(c1)oc1ccccc12,inactive,
Clc1ccccc1Cl,inactive,
CC(C)(C)OOC(C)(C)CCC(C)(C)OOC(C)(C)C,inactive,
CC(C)N(Cc1ccccc1)C(=O)C(C)(C)C,inactive,

SMILES,outcome,AC50
N#CC(Br)(Br)C(N)=O,inactive,
CC(C)(C)C(O)(CCc1ccc(Cl)cc1)Cn1cncn1 (stereo not given),inactive,
CCCSC(=O)N(CCC)CCC,inactive,
CC(C)(C)OOC(=O)c1ccccc1,inactive,
O=C(Nc1ccccc1)c1ccccc1I,inactive,
O=Cc1ccco1,inactive,
CCCCOC(=O)c1ccccc1C(=O)OCc1ccccc1,inactive,
CN(C)[C@@H]1C(=O)C(C(N)=O)=C(O)[C@@]2(O)C(=O)C3=C(O)c4c(O)cccc4[C@@](C)(O)[C@H]3C[C@@H]12,inactive,
O=C1CCCO1,inactive,
CCNS(=O)(=O)C(F)(F)C(F)(F)C(F)(F)C(F)(F)C(F)(F)C(F)(F)C(F)(F)C(F)(F)F,,5.32 µM (active) and 36.7 µM (active) and 30 µM (active)
CCC(C)c1ccc(O)cc1 (stereo not given),inactive,
COc1cc(C=O)cc2c1[C@H](COC(N)=O)[C@]1(OC(C)=O)ON2C[C@H]2[C@@H]1N2C(C)=O,,1.74 µM (active)
CC(O)CCO (stereo not given),inactive,
CC(C)(OOC(C)(C)c1ccccc1)c1ccccc1,,27.7 µM (active)
C[C@]12C=CC3=C4CCC(=O)C=C4CC[C@H]3[C@@H]1CC[C@@H]2O,inactive,
CC(C)COC(=O)c1ccccc1C(=O)OCC(C)C,inactive,
COC(=O)Nc1nc2ccccc2[nH]1,inactive,
CN(C)c1ccc(C(=O)c2ccc(N(C)C)cc2)cc1,inactive,
Cc1cccc(N)c1N,inactive,
CCCCCCCCCCCCCN1CC(C)OC(C)C1 (stereo not given),inactive,
